Measured values published in PubChem BioAssay (EPA / NIEHS).
Several values for one entry are separate records, joined by “and”; a condition that tells them apart may be missing. Equal entries are not always repeated. Records with an inconclusive call do not appear. A structure can be active in one record and inactive in another. Activity calls are given as the source filed them. The calls were made as follows, unless noted: active = hit-call score of the fitted dose curve at least 0.9, where 1 is the maximum; inactive = score below 0.9.

Columns and labels:
[1] = molecular target: human RAR-related Orphan Receptor gamma (RORg), RORC (gene 6097) (UniProt P51449); assay: ATG_RORg_TRANS: Attagene TRANS-FACTORIAL HepG2 Assay for human RAR-related Orphan Receptor gamma (RORg) (AID 2283011; active = hit-call score of the fitted dose curve at least 0.9, where 1 is the maximum)
Sequence of human RAR-related Orphan Receptor gamma (RORg), RORC (gene 6097) (P51449 whole entry, looked up, the tested form may be a part): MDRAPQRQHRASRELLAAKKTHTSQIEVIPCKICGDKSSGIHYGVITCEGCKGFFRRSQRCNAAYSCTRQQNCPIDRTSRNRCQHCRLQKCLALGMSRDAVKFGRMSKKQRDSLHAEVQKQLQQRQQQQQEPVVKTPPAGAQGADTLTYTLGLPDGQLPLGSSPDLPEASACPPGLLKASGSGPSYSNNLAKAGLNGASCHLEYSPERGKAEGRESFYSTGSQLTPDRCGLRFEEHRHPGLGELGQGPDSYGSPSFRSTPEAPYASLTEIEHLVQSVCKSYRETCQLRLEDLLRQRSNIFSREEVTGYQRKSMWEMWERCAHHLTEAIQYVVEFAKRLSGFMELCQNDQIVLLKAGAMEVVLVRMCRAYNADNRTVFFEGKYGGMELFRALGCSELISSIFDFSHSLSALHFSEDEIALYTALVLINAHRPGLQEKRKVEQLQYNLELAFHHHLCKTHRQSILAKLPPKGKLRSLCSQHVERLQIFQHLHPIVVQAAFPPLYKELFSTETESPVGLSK
Method in brief: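 Transient MRTU transfection of HepG2 (TRANS format, exogenous NR-Gal4 chimera). 24 h dosing. Total RNA → oligo(dT) RT → PCR → 6-FAM labelling → HpaI cut → CE. Gain vs DMSO.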

[2] = molecular target: Retinoic acid receptor RXR-alpha (Homo sapiens) (UniProt P19793); assay: ATG_RXRa_TRANS: Attagene TRANS-FACTORIAL HepG2 Assay for human Retinoid X Receptor alpha (RXRa) (AID 2283012; active = hit-call score of the fitted dose curve at least 0.9, where 1 is the maximum)
Sequence of Retinoic acid receptor RXR-alpha (Homo sapiens) (P19793 whole entry, looked up, the tested form may be a part): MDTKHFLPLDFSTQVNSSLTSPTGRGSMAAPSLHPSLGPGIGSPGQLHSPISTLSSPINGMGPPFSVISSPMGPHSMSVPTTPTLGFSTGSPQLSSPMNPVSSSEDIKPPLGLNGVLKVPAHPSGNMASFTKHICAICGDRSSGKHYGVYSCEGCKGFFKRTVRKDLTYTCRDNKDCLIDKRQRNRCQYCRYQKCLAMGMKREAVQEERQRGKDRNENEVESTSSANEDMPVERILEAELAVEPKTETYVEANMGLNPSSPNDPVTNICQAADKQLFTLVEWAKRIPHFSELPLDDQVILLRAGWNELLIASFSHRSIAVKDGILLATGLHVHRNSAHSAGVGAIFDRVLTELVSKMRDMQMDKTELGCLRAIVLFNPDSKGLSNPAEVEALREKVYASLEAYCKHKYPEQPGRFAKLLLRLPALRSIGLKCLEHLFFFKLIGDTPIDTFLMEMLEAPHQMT
Method in brief: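 Chimeric NR-GAL4 trans-activation in HepG2, 24 h treatment; reporter transcripts quantified by fluorescence on capillary electrophoresis, analysed for upward change from DMSO.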

[3] = molecular target: human Thyroid Receptor alpha (THRa1), THRA (gene 7067) (UniProt P10827); assay: ATG_THRa1_TRANS: Attagene TRANS-FACTORIAL HepG2 Assay for human Thyroid Receptor alpha (THRa1) (AID 2283014; active = hit-call score of the fitted dose curve at least 0.9, where 1 is the maximum)
Sequence of human Thyroid Receptor alpha (THRa1), THRA (gene 7067) (P10827 whole entry, looked up, the tested form may be a part): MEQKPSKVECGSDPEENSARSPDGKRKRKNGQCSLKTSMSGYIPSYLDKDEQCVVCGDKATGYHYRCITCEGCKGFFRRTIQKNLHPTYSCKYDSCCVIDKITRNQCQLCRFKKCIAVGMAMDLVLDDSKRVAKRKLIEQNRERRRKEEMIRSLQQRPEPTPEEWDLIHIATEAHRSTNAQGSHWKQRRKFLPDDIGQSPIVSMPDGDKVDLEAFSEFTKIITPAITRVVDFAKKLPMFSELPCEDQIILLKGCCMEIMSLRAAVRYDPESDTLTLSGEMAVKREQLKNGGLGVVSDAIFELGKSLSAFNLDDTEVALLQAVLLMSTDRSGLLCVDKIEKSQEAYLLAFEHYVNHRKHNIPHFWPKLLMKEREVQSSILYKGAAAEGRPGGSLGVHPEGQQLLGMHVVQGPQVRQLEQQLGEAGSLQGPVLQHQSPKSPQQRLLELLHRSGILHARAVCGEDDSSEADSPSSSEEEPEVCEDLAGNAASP
Method in brief: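 Transient HepG2 transfection, NR-Gal4 chimera driving GAL4-UAS reporters; 24 h compound exposure; total RNA, oligo(dT) RT, PCR, fluorescent primer extension, capillary electrophoresis. Upward direction vs DMSO control.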

[4] = read-out: E-selectin (Homo sapiens) (UniProt P16581); assay: BSK_3C_Eselectin: BioMAP Diversity Plus: 3C Assay for Eselectin Biomarker Activity (AID 2283015); conditions: primary human endothelial cells (HUVEC); actives raise or lower the signal;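 as to outcome: cell surface E-selectin protein quantified by ELISA 24 h after dosing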
Method in brief: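 HUVEC, 3C stimulation; compound exposure 24 h; E-selectin by ELISA; gain- or loss-of-signal fitted bidirectionally vs DMSO baseline.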

[5] = read-out: Interleukin-1 alpha (IL1a), IL1A (gene 3552); assay: BSK_BE3C_IL1a: BioMAP Diversity Plus: BE3C Assay for Interleukin-1 alpha (IL1a) Biomarker Activity (AID 2283016); conditions: primary human bronchial epithelial cells; actives raise or lower the signal
Method in brief: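 Measured in human lung primary bronchial epithelial cells: IL-1a by ELISA at 24 h after dosing, with bidirectional fitting against DMSO.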

[6] = read-out: Monocyte Chemoattractant Protein-1 (MCP1), CCL2 (gene 6347); assay: BSK_3C_MCP1: BioMAP Diversity Plus: 3C Assay for Monocyte Chemoattractant Protein-1 (MCP1) Biomarker Activity (AID 2283017); conditions: primary human endothelial cells (HUVEC); actives raise or lower the signal
Method in brief: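 HUVEC, 3C system; 24 h chemical exposure; MCP-1 by ELISA; bidirectional curve fit vs DMSO baseline.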

[7] = read-out: Monocyte Chemoattractant Protein-1 (MCP1), CCL2 (gene 6347); assay: BSK_4H_MCP1: BioMAP Diversity Plus: 4H Assay for Monocyte Chemoattractant Protein-1 (MCP1) Biomarker Activity (AID 2283018); conditions: primary human endothelial cells (HUVEC); actives raise or lower the signal
Method in brief: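 Primary human umbilical vein endothelium is exposed to chemical for 24 h before MCP-1 is assayed by ELISA. Concentration-response fitted bidirectionally relative to DMSO.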

[8] = read-out: Human Leukocyte Antigen - DR isotype (HLADR), HLA-DRA (gene 3122); assay: BSK_3C_HLADR: BioMAP Diversity Plus: 3C Assay for Human Leukocyte Antigen - DR isotype (HLADR) Biomarker Activity (AID 2283019); conditions: primary human endothelial cells (HUVEC); actives raise or lower the signal;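 as to outcome: ELISA of cell-surface HLA-DR on HUVEC 24 h after dosing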
Method in brief: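 HUVEC, 3C stimulation, 24 h post-dose; HLA-DR by ELISA; bidirectional curve fit vs DMSO baseline; gain or loss of signal scored.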

[9] = read-out: Interleukin-8 (IL8), CXCL8 (gene 3576); assay: BSK_3C_IL8: BioMAP Diversity Plus: 3C Assay for Interleukin-8 (IL8) Biomarker Activity (AID 2283020); conditions: primary human endothelial cells (HUVEC); actives raise or lower the signal
Method in brief: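 Using DMSO-treated wells as the baseline, bidirectional curve fitting was applied to ELISA-measured IL-8 from human umbilical vein endothelial cultures sampled 24 h after compound addition.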

[10] = read-out: Monokine induced gamma interferon (MIG), CXCL9 (gene 4283); assay: BSK_3C_MIG: BioMAP Diversity Plus: 3C Assay for Monokine induced gamma interferon (MIG) Biomarker Activity (AID 2283021); conditions: primary human endothelial cells (HUVEC); actives raise or lower the signal;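 as to AC50: MIG protein level measured by immunoassay in the treated endothelial cultures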
Method in brief: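 ELISA-measured MIG in dosed HUVEC 3C cultures at 24 h, analysed by bidirectional fitting with DMSO defining baseline activity.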

[11] = molecular target: human Vitamin D Receptor (VDR), VDR (gene 7421) (UniProt P11473); assay: ATG_VDR_TRANS: Attagene TRANS-FACTORIAL HepG2 Assay for human Vitamin D Receptor (VDR) (AID 2283022; active = hit-call score of the fitted dose curve at least 0.9, where 1 is the maximum)
Sequence of human Vitamin D Receptor (VDR), VDR (gene 7421) (P11473 whole entry, looked up, the tested form may be a part): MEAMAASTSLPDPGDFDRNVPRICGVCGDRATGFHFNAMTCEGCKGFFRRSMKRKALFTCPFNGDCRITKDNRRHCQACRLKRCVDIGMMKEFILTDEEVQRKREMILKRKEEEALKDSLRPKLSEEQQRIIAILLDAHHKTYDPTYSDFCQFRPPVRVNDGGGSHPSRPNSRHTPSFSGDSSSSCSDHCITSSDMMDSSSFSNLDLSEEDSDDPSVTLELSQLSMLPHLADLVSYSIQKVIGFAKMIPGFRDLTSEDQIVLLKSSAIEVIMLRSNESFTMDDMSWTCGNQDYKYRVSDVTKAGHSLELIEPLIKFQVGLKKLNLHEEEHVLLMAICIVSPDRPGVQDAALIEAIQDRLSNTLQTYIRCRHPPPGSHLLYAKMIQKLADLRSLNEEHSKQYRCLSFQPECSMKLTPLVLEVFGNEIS
Method in brief: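 RT-PCR/capillary electrophoresis read-out of reporter mRNA induction in transiently transfected HepG2; 24 h dosing; chimeric NR-Gal4 (TRANS format); gain-of-signal fit against DMSO baseline.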

[12] = BSK_3C_SRB: Viability Assessment in the BioMAP Diversity Plus: 3C Assay (AID 2283023); conditions: primary human endothelial cells (HUVEC);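 also: cells read 24 h after compound dosing; fitted both ways against DMSO so a hit may be signal rise or drop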
Method in brief: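 HUVEC, 24 h post-dose; 10% TCA fix, 0.1% SRB stain, A560 nm. Bidirectional curve fit vs DMSO negative control.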

[13] = read-out: Matrix Metallopeptidase 1 (MMP1), MMP1 (gene 4312); assay: BSK_BE3C_MMP1: BioMAP Diversity Plus: BE3C Assay for Matrix Metallopeptidase 1 (MMP1) Biomarker Activity (AID 2283024); conditions: primary human bronchial epithelial cells; actives raise or lower the signal
Method in brief: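 In this multiplexed primary-cell system, human bronchial epithelium received chemicals for 24 h before an ELISA for MMP1. Values reflect bidirectional fits normalised to the DMSO baseline.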

[14] = BSK_3C_Vis: BioMAP Diversity Plus: 3C Assay for Morphology Visualization (AID 2283025); conditions: primary human endothelial cells (HUVEC);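 also: fitted both ways so gain or loss versus DMSO counts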;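 as to AC50: light microscopy image of cell morphology used as background control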
Method in brief: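 Light-microscopy morphology readout, 24 h exposure, human primary umbilical vein endothelium; analysed relative to DMSO with bidirectional fitting.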

[15] = read-out: Pselectin, SELP (gene 6403); assay: BSK_4H_Pselectin: BioMAP Diversity Plus: 4H Assay for Pselectin Biomarker Activity (AID 2283026); conditions: primary human endothelial cells (HUVEC); actives raise or lower the signal
Method in brief: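 Bidirectional fits against DMSO gave the endpoint. Cells: primary human umbilical vein endothelium, chemical-treated for 24 h before ELISA detection of P-selectin.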

[16] = BSK_4H_SRB: Viability Assessment in the BioMAP Diversity Plus: 4H Assay (AID 2283027); conditions: primary human endothelial cells (HUVEC);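 also: cells exposed to compound for 24 h before staining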;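 as to AC50: curves fitted both ways versus DMSO so AC50 may be loss or gain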
Method in brief: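 Cytotoxicity readout: sulforhodamine B (0.1%) staining of total protein after 10% TCA fixation, measured at 560 nm in human umbilical vein endothelium at 24 h. DMSO set the baseline; fitting was bidirectional.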

[17] = BSK_BE3C_SRB: Viability Assessment in the BioMAP Diversity Plus: BE3C Assay (AID 2283028); conditions: primary human bronchial epithelial cells;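 as to AC50: fitted both ways so AC50 may mark signal gain or loss versus DMSO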
Method in brief: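 Primary human bronchial epithelium; chemical dosing, 24 h; 10% TCA fix, 0.1% SRB stain, A560; bidirectional fit vs DMSO baseline.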

[18] = read-out: Thrombomodulin, THBD (gene 7056); assay: BSK_3C_Thrombomodulin: BioMAP Diversity Plus: 3C Assay for Thrombomodulin Biomarker Activity (AID 2283029); conditions: primary human endothelial cells (HUVEC); actives raise or lower the signal
Method in brief: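 In a multiplexed primary-cell system, human umbilical vein endothelium received chemical and was assayed 24 h later for thrombomodulin by ELISA. Parallel cultures were SRB-stained (0.1% SRB after 10% TCA fixation, read at 560 nm) to flag cytotoxicity.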

[19] = molecular target: human RAR-related Orphan Receptor beta (RORb), RORB (gene 6096) (UniProt Q92753); assay: ATG_RORb_TRANS: Attagene TRANS-FACTORIAL HepG2 Assay for human RAR-related Orphan Receptor beta (RORb) (AID 2283010; active = hit-call score of the fitted dose curve at least 0.9, where 1 is the maximum)
Sequence of human RAR-related Orphan Receptor beta (RORb), RORB (gene 6096) (Q92753 whole entry, looked up, the tested form may be a part): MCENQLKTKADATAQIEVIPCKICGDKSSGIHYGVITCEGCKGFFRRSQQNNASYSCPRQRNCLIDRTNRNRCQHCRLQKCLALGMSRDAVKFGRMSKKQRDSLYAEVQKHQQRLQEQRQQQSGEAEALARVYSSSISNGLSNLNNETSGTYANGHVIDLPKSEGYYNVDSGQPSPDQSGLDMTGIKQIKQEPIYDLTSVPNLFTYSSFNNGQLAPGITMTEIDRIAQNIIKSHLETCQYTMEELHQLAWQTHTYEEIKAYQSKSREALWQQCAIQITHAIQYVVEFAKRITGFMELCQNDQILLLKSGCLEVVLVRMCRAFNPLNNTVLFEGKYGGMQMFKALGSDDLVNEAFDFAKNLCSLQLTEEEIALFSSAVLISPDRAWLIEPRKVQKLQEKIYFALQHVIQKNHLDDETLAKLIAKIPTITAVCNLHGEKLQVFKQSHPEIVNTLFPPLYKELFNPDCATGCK
Method in brief: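 Multiplexed transcription-factor reporter assay: HepG2 cells transiently carrying NR-Gal4/GAL4-UAS constructs, 24 h treatment, mRNA quantified by RT-PCR plus capillary electrophoresis fluorescence; activity scored as induction over DMSO.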

Sequence of E-selectin (Homo sapiens) (P16581 whole entry, looked up): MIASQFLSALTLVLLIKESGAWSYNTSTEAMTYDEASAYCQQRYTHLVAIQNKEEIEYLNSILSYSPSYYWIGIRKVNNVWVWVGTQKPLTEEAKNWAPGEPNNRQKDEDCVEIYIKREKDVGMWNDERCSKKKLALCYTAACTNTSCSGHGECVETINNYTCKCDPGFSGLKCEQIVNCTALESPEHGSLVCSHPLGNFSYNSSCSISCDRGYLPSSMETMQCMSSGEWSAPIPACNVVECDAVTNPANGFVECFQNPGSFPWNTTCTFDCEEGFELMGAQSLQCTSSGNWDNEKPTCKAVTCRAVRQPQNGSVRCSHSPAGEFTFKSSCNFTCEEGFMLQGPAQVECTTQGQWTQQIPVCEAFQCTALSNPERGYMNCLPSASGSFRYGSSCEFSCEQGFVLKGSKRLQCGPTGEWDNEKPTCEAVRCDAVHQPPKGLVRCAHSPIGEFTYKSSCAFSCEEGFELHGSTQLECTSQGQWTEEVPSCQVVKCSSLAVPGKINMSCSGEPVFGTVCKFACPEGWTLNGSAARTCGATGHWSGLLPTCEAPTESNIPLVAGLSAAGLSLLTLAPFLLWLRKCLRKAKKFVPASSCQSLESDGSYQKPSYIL

SMILES: CC1(C)C(C=C(Cl)Cl)C1C(=O)OC(C#N)c1ccc(F)c(Oc2ccccc2)c1 (configuration not stated)
- outcome [1]: inactive
- outcome [2]: inactive
- outcome [3]: inactive
- outcome [4]: inactive
- outcome [5]: inactive
- outcome [6]: inactive
- AC50 [7]: 7.95 µM (active)
- outcome [8]: inactive
- outcome [9]: inactive
- outcome [10]: inactive
- outcome [11]: inactive
- AC50 [12]: 8.15 µM (active)
- outcome [13]: inactive
- AC50 [14]: 9.8 µM (active)
- outcome [15]: inactive
- outcome [16]: inactive
- outcome [17]: inactive
- outcome [18]: inactive

SMILES: Oc1ccc(Cl)cc1Cc1ccccc1
- outcome [19]: inactive
- AC50 [2]: 13.6 µM (active) [middle of 5 runs]
- outcome [2]: inactive
- outcome [3]: inactive
- AC50 [4]: 34.7 µM (active) [middle of 6 runs]
- AC50 [5]: 33.8 µM (active) [middle of 7 runs]
- AC50 [6]: 34.8 µM (active) [middle of 7 runs]
- AC50 [7]: 14.5 µM (active) [middle of 5 runs]
- outcome [7]: inactive
- AC50 [8]: 31.3 µM (active) [middle of 7 runs]
- AC50 [9]: 33.6 µM (active) [middle of 7 runs]
- AC50 [10]: 36.8 µM (active) [middle of 7 runs]
- AC50 [12]: 24.4 µM (active) [middle of 7 runs]
- AC50 [13]: 32.8 µM (active) [middle of 7 runs]
- AC50 [14]: 37.9 µM (active) and 14.7 µM (active) and 20 µM (active)
- AC50 [15]: 28.2 µM (active) [middle of 7 runs]
- AC50 [16]: 28.1 µM (active) [middle of 7 runs]
- AC50 [17]: 34.7 µM (active) [middle of 5 runs]
- AC50 [18]: 31.8 µM (active) [middle of 5 runs]
- outcome [18]: inactive

SMILES: Cc1cc(C)nc(NC(=O)NS(=O)(=O)c2ccccc2C(=O)OC2COC2)n1
- outcome [19]: inactive
- outcome [3]: inactive
- outcome [4]: inactive
- outcome [5]: inactive
- outcome [7]: inactive
- outcome [8]: inactive
- outcome [9]: inactive
- outcome [10]: inactive
- outcome [11]: inactive
- outcome [12]: inactive
- outcome [14]: inactive
- outcome [15]: inactive
- outcome [16]: inactive
- outcome [17]: inactive
- outcome [18]: inactive

SMILES: CNC(=O)Oc1cccc(N=CN(C)C)c1
- outcome [19]: inactive
- outcome [2]: inactive
- outcome [3]: inactive
- AC50 [4]: 20 µM (active)
- outcome [5]: inactive
- outcome [7]: inactive
- AC50 [8]: 18.2 µM (active)
- outcome [9]: inactive
- outcome [10]: inactive
- outcome [12]: inactive
- outcome [13]: inactive
- AC50 [14]: 39 µM (active)
- outcome [15]: inactive
- outcome [16]: inactive
- outcome [17]: inactive
- outcome [18]: inactive

SMILES: CN1CSC(=S)N(C)C1
- outcome [19]: inactive
- outcome [1]: inactive
- outcome [2]: inactive
- outcome [3]: inactive
- AC50 [4]: 18.1 µM (active)
- outcome [5]: inactive
- AC50 [6]: 31.2 µM (active)
- outcome [7]: inactive
- AC50 [8]: 19 µM (active)
- outcome [9]: inactive
- outcome [10]: inactive
- AC50 [12]: 20 µM (active)
- AC50 [14]: 13.2 µM (active)
- AC50 [15]: 6.08 µM (active)
- outcome [16]: inactive
- outcome [17]: inactive
- AC50 [18]: 5.21 µM (active)

SMILES: COC(=O)c1ccccc1CS(=O)(=O)NC(=O)Nc1nc(OC)cc(OC)n1
- outcome [19]: inactive
- outcome [2]: inactive
- outcome [3]: inactive
- outcome [4]: inactive
- outcome [5]: inactive
- outcome [7]: inactive
- outcome [8]: inactive
- outcome [9]: inactive
- outcome [10]: inactive
- outcome [11]: inactive
- outcome [12]: inactive
- outcome [14]: inactive
- outcome [15]: inactive
- outcome [16]: inactive
- outcome [17]: inactive
- outcome [18]: inactive
